Screen size: about 96,000 compounds; about 20,000 (21%) were called active. These entries were drawn from the full list. Unmarked numbers belong to inactive results.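 How the source made its calls: active means CYP2C19 inhibition above a set limit at 5 µM in the primary screen (cut at about 50% in these data); inactive means the rest.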
target: Cytochrome P450 2C19 (Homo sapiens) (UniProt P33261); assay: blockers of cytochrome P450 2C19 activity – biochemical, luminescence, ADME assay, primary screen (AID 778); settings: CYP2C19 Supersomes, luciferin-H EGE luminescence, 30 min; at 5 µM; hits give high values;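 further: plate controls were negative control wells for no effect and 2.5 mM tranylcypromine positive control for full effect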
Sequence (P33261 whole entry, looked up): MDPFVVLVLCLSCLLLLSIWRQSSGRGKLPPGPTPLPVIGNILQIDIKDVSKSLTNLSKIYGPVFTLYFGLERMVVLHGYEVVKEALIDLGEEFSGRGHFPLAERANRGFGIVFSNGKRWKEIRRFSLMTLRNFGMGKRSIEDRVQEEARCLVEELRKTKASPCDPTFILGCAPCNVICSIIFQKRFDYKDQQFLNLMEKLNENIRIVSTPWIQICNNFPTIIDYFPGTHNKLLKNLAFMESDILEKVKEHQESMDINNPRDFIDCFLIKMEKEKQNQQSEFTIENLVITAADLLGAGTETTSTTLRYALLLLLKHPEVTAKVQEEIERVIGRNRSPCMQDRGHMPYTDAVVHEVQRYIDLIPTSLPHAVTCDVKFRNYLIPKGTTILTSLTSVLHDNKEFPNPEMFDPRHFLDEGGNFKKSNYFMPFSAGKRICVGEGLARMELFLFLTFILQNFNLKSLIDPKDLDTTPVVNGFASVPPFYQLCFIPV

Compound	inhibition
CC(=NC1CCN(Cc2ccccc2)CC1)c1c(O)[nH]c(=O)[nH]c1=O	-7.4%
CC(C(=O)Nc1ccc(F)c(F)c1F)N1CCCCCC1 (stereo unspecified)	64.6% (active)
C=CCn1c(SCc2c(C(=O)OC)sc(N)c2C(=O)OC)nnc1-c1ccc(Cl)cc1	57.1% (active)
CCCNC(=O)c1ccccc1NC(=O)CSCc1ccc(OC)cc1	45.7%
CO/N=C/c1ccc(N2CCN(C(=O)c3cccc(Cl)c3)CC2)c([N+](=O)[O-])c1	33.8%
C=C(C)CSc1nnc(-c2ccc(C)cc2)n1N	17%
Clc1ccc(-c2cc(COc3ccccc3)no2)cc1Cl	10.4%
CC(=O)C1C(c2cccc(Oc3ccccc3)c2)NC(=O)NC1(O)C(F)(F)F (stereo unspecified)	24.4%
CCOC(=O)CC1C(=O)NCCN1C(=O)COc1ccc(Br)cc1C (stereo unspecified)	15.5%
O=C(CSc1ccc(/C=N/NC(=O)c2cccc(F)c2)o1)Nc1ccccc1	17.1%
COc1cc(-c2nc(-c3ccncc3)no2)cc(OC)c1OC	83.6% (active)
CC1(C)Cc2cccc(OCC(N)=O)c2O1	-16.5%
O=[N+]([O-])c1ccccc1/C=N/n1c(COc2ccccc2)n[nH]c1=S	8.1%
COC(=O)c1sc(=S)n(-c2ccc(Cl)cc2)c1C	62.9% (active)
OC(CN1C2=NCCCN2c2ccccc21)c1ccc(Br)cc1 (stereo unspecified)	11.9%
CCN1C(=O)CS/C1=N\c1nccs1	19%
CCOC(=O)N1CCC(Nc2c(NCCN3CCN(c4cccc(Cl)c4)CC3)c(=O)c2=O)CC1	2.4%
C=CCNc1nnc(C)c2ccccc12	-10.2%
COc1ccc(N(CC(=O)NC2CCCCC2)S(=O)(=O)c2c(C)[nH]c(=O)[nH]c2=O)cc1	11.3%
CC(=O)Nc1ccc(NC(=O)CN2CCCC(C)C2)c(Cl)c1 (stereo unspecified)	19.8%
CCC(C)(C)NC(=O)C(c1cccn1C)N(Cc1ccc(C)cc1)C(=O)Cn1nnc2ccccc21 (stereo unspecified)	35.9%

Compound	inhibition
Cc1c(C(=O)OC(C)C)sc(NC(=O)c2cccnc2)c1C#N	1.5%
Cc1ccc(C)c(N2CCN(C(=O)CCCCn3c(=O)[nH]c4ccccc4c3=O)CC2)c1	46.3%
CCCC(=O)N=c1sc2cccc(F)c2n1C	44.7%
CCC(C)Sc1nc2c(c(=O)[nH]c(=O)n2C)n1CC(O)COc1cccc2ccccc12 (stereo unspecified)	14.5%
Cc1ccc(NC(=O)CS(=O)CC(=O)N(c2ccccc2)C(C)C(=O)NC2CCCC2)cc1 (stereo unspecified)	9.7%
O=C(CSc1nc2ccccc2o1)N1c2ccccc2Sc2ccc(Cl)cc21	36.4%
COc1ccc(N2CCN(C3CC(=O)N(c4ccc5c(c4)OCCO5)C3=O)CC2)cc1 (stereo unspecified)	9.7%
Cc1ccc2c(C(=O)CN3CCCC3)c(C)[nH]c2c1	26.2%
COc1cc(/C=C(/NC(=O)c2ccccc2)C(=O)Nc2cccc(O)c2)c([N+](=O)[O-])cc1OC	6.1%
Cc1cccn2c(=O)c3cc(C#N)c(=O)n(CCCN4CCOCC4)c3nc12	61.4% (active)
CCCCSc1nnc(-c2ccc(C)cc2)o1	49.4%
O=S(=O)(N1CCCCC1)N1CCNCC1	-28.7%
Brc1cnc(N2CCCC2)nc1N1CCCCC1	1.7%
CCC1(C)Cc2c(sc3nc(SC)nc(N)c23)CO1 (stereo unspecified)	80.9% (active)
CCOC(=O)c1c(C)nc(-c2ccccc2)nc1NC(=O)C(C)C	37.3%
Nc1c(-c2ccc(F)cc2)cnn1C1CCS(=O)(=O)C1 (stereo unspecified)	-15.6%
COc1ccccc1Cc1nc(-c2ccc(C)cc2)no1	35.6%
O=S(=O)(NCc1ccccn1)c1ccc(F)cc1	40.5%
CCCNC(=O)NCc1ccc(N2CCCC2=O)cc1	3.6%
COc1ccccc1N1CCN(C(=O)CN(Cc2ccc(Cl)cc2)S(C)(=O)=O)CC1	34%
Cc1nn(C(=O)c2ccoc2C)c(N)c1-c1ccccc1	29.7%

Compound	inhibition
Cn1cccc1Cc1nnc(SCC(=O)NCCc2ccccc2)n1-c1ccc(F)cc1	59.6% (active)
COc1ccc2c(c1)CCc1c(C(=O)N3CCCC3)noc1-2	4.9%
COC(=O)C1=CN(C)C=C(C(=O)OC)C1c1ccc(Cl)cc1Cl	74.5% (active)
Cc1cccc(-n2c(O)c(C=Nc3ccccc3N)c(=O)[nH]c2=O)c1	-2.2%
O=C(CSc1nnc(-c2cccs2)n1Cc1ccccc1)N1CCc2ccccc2C1	31.9%
Cc1ccc2c(c1)N(CC(=O)N1CCCc3ccccc31)C(=O)C(C)O2 (stereo unspecified)	34.4%
CS(=O)(=O)N(CC(O)Cn1c2ccccc2c2ccccc21)c1cccc2ccccc12 (stereo unspecified)	77% (active)
COC(=O)c1cc(NC(=O)CC2C(=O)NCCN2C(=O)c2ccc(F)cc2)cc(C(=O)OC)c1 (stereo unspecified)	8.6%
O=C(CN1CCN(S(=O)(=O)c2ccc3ccccc3c2)CC1)NC(=O)NC1CCCCC1	73.3% (active)
COC(=O)CSc1nc(C2CC2)nc2ccccc12	63.2% (active)
O=C(Cn1cncn1)N/N=C/c1c2ccccc2cc2ccccc12	80% (active)
CCOC(=O)c1nn(-c2cccc(C)c2)cc1C(=O)c1ccccc1	75.3% (active)
Clc1ccc(-n2nnnc2CN2CCCCC2)cc1Cl	27.7%
CN1CCN(CC(=O)C23CC4CC(CC(C4)C2)C3)CC1	12%
Cc1ccc(C)c(N2CCN(S(=O)(=O)c3ccc4c(c3)oc(=O)n4C)CC2)c1	4.3%
Cn1c(NN)nc2sc3c(c2c1=O)CCC3	78.4% (active)
CCOc1cc(-c2nc3cc(C)ccn3c2NCC2CCCO2)ccc1O (stereo unspecified)	2.7%
Cc1ccc(CNC(=O)C2CC(=O)N(C3CCCCCCC3)C2)cc1 (stereo unspecified)	-2.5%
O=C(Nc1ccccc1)OCc1cc(-c2ccc(Cl)cc2)on1	16.6%

— PubChem BioAssay AID778 (Sanford-Burnham Center for Chemical Genomics, 2007)
